Screening data as filed in PubChem.
HP1b chromo inh = inhibitors of HP1-beta chromodomain binding to methylated histone tails; AID 540317; Potency, µM (highest dose often 114 µM), usual class: inhibitors; hit rate 0.56% among 390,000; AlphaScreen HP1-beta / biotin-H3K9me3 peptide binding; also: nearly all actives have a fitted effect of over 70% in size
Target sequence (P83916 whole entry, looked up): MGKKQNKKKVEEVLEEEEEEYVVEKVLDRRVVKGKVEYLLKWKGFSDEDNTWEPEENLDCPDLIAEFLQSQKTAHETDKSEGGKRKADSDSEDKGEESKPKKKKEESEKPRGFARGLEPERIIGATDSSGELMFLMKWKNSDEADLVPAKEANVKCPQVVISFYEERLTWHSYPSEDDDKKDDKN
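Compound inhibition of the preformed complex between 50 nM HP1-beta and 50 nM biotinylated H3K9me3 peptide was read by AlphaScreen. Buffer was PBS pH 7.4 with 0.01% Tween-20. Incubations ran 30 min at room temperature, with 10 ug/mL donor/acceptor beads.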
GLS inh = glutaminase GLS (human) inhibition; GLS enzymatic activity, qHTS titration; Potency, µM (series often up to 45.5 µM), most hits filed as inhibitors; AID 624170; O94925; hit rate 0.21% among 410,000
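Human kidney-isoform GLS in 45 mM KH2PO4 pH 8.2, 0.02% Tween-20, with compound, started with 1mM L-Glutamine (added stock). Glutamate oxidase/HRP/Amplex red coupled fluorescence read at start and after 30 min at RT.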
BAZ2B inh = BAZ2B (human) inhibition; Q9UIF8; AlphaScreen BAZ2B-H3K14Ac peptide displacement; Potency, µM (doses to about 114 µM), usual class: inhibitors; hit rate 4.4% among 360,000; also: nearly all actives have a fitted effect of over 60% in size
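BAZ2B (50 nM) with biotin-H3(5-23)K14Ac peptide (50 nM) in PBS pH 7.4, 0.01% Tween-20, preformed 30 min, then compound 30 min at room temperature; top concentration 110uM. AlphaScreen streptavidin donor/nickel chelate acceptor beads (10 ug/mL final), 20 min dark, signal read.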
G9a inh = G9a (human) methyltransferase inhibition. Q96KQ7. G9a H3K9 monomethylation, AlphaScreen, 2 h. Potency, µM (series often up to 102 µM), actives largely listed as inhibitors. hit rate 8.8% among 350,000. AID 504332; also: nearly all actives have a fitted effect of over 75% in size
Target sequence (Q96KQ7 913-1193 limits assumed): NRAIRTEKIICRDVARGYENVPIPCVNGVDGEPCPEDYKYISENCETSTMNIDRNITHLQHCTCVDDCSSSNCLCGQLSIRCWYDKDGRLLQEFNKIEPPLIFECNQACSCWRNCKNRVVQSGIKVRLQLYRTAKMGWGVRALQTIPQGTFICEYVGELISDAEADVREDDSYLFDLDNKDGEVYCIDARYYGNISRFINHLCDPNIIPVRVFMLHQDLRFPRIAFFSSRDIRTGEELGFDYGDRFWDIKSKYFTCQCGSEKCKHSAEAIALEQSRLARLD
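Compounds were preincubated with 20 nM G9a for 15 min, after which biotinylated H3K9 peptide (500 nM) and SAM (20 uM) started a 2 h room-temperature reaction. Monomethylated product was quantified by antibody-based AlphaScreen chemiluminescence.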
JMJD2A Tudor = inhibitors of human JMJD2A Tudor domain. AlphaScreen JMJD2A-Tudor / H3K4me3 peptide binding. Potency, µM (doses to about 114 µM), actives largely listed as inhibitors. hit rate 4.4% among 390,000. AID 504339; also: nearly all actives have a fitted effect of over 50% in size
Each line names hits and unclear results; the compound was inactive in the other large screens; ! = repeats disagree. Compounds with a hit are over-represented: about 10% of the library has one in this group of screens. Calls follow the shape of the dose curve; as a rule, active = well fitted curve in the direction sought with a large enough effect; inconclusive = small, poorly fitted or top-dose-only effect, or another doubt; inactive = no such curve, though single readings can be large; an effect the other way counts as inactive or inconclusive.

CCN(CC)CCNC(C(=O)Nc1ccc([N+](=O)[O-])cc1Br)c1ccccc1 (centres undefined)	BAZ2B inh inconclusive, G9a inh inconclusive
S=C(NCc1ccccc1)Nc1cccc2cnccc12	G9a inh 22µM
COCCNC(=O)C1(C)CCCN(C(=O)COc2ccccc2)C1 (centres undefined)	none (no result: HP1b chromo inh, BAZ2B inh, G9a inh, JMJD2A Tudor)
O=C(CN1CCCCCC1)Nc1ccccc1Cl	none
OCCN1CCN(CCSc2ccccc2)CC1	G9a inh inconclusive, JMJD2A Tudor 28µM
COc1ccc([C@@H]2Sc3ccccc3N(CCN(C)C)C(=O)[C@@H]2OC(C)=O)cc1	G9a inh 3.2µM!
Cc1ccc(C2NC(=O)c3c(sc(C)c3C)N2)c(O)c1 (centres undefined)	G9a inh 32µM
Cc1ccc(S(=O)(=O)CCC(=O)OC2CC(C)OC2=O)cc1 (centres undefined)	none (no result: BAZ2B inh, G9a inh)
COc1ccccc1N1CCN(CCCNc2c(C)c(=O)n(C)c(=O)n2C)CC1	none (no result: BAZ2B inh)
CCc1sc(C(=O)Nc2ncccc2O)cc1C	BAZ2B inh 50µM, G9a inh 35µM
Cc1ccccc1-c1nnc(CN2CCN(C(=O)c3ccco3)CC2)o1	G9a inh inconclusive
CN(C)c1ccc(N/C=C/C(=O)C(C)(C)C)cc1	BAZ2B inh 40µM, G9a inh inconclusive, JMJD2A Tudor 50µM
CN(C)c1ccc(NC(=O)COC(=O)c2ccc3c(c2)OCO3)cc1	HP1b chromo inh inconclusive, JMJD2A Tudor inconclusive (no result: BAZ2B inh, G9a inh)
O=C(Nc1cccc(F)c1)c1ccc(-c2ccccc2Cl)o1	BAZ2B inh inconclusive, G9a inh 56.2µM
COc1ccc(C2(CNC(=O)c3cccc([N+](=O)[O-])c3)CCOCC2)cc1OC	JMJD2A Tudor 56.2µM
CCCN1C(=O)c2ccccc2CC1(C)C(=O)NC1CCCCC1 (centres undefined)	none
CC(=O)C1=C(O)C(=O)N(CCCCCC(=O)O)C1c1ccc(N(C)C)cc1 (centres undefined)	BAZ2B inh 79.4µM, G9a inh inconclusive, JMJD2A Tudor 31.6µM
CN1CC2(Cc3cc([N+](=O)[O-])ccc31)C(=O)OC(C)(C)OC2=O	none (no result: GLS inh, BAZ2B inh, G9a inh)
COCCNC(=O)CCCn1c(SCC(=O)Nc2ccc(F)cc2)nc2c(sc3ccccc32)c1=O	none
Cc1cc(SCC(=O)c2cccs2)nc2ccccc12	none
CC1CCN(Cc2cc(=O)oc3ccc(C(C)C)cc23)CC1	none
Cc1ccc(C)c(OCCOCCn2c(-c3ccc(Br)cc3)nc3ccccc3c2=O)c1C	none
CCCOc1cccc(C(=O)N(Cc2sccc2C)C2CCS(=O)(=O)C2)c1 (centres undefined)	none
Nc1ncnc2c(C3OC(CO)C(O)C3O)c[nH]c12 (centres undefined)	none (no result: BAZ2B inh, G9a inh)
O=C(c1ccccc1)N1CCN(Cc2c[nH]c3ccccc23)CC1	none
CCc1ccc(NC(=O)COc2coc(CN3CCc4ccccc4C3)cc2=O)cc1	G9a inh 56µM
CC(NCc1cccc(S(=O)(=O)N(C)C)c1)c1ccc(F)cc1 (centres undefined)	BAZ2B inh 50µM, JMJD2A Tudor 22µM (no result: G9a inh)
NC(=O)c1cc(N2C(=O)C=CC2=O)ccc1Cl	HP1b chromo inh inconclusive, BAZ2B inh inconclusive, G9a inh 1.26µM, JMJD2A Tudor 25.1µM
CC1(C)CC(N2CCN(Cc3ccccc3)CC2)=CC(=[N+]2CCCCC2)C1	HP1b chromo inh 71µM, G9a inh inconclusive, JMJD2A Tudor 18µM
CCc1c(C)sc(NC(=O)Cc2ccccc2C)c1C(=O)N1CCOCC1	HP1b chromo inh inconclusive, G9a inh 35.5µM
S=c1[nH]nc(Nc2cccc3ccccc23)s1	HP1b chromo inh 40µM, GLS inh inconclusive, BAZ2B inh inconclusive, G9a inh 0.32µM, JMJD2A Tudor 18µM
Cc1nn(C)c(=S)[nH]c1=S	none (no result: BAZ2B inh, G9a inh)
c1n[nH]c(NC2=NCCC2)n1	BAZ2B inh 14.1µM, JMJD2A Tudor 44.7µM
CCC(C)NCCOCCSc1ccc(Cl)cc1 (centres undefined)	HP1b chromo inh inconclusive, BAZ2B inh 79µM, G9a inh 8.9µM, JMJD2A Tudor 3.5µM
CCOc1ccc(/C=N/n2c(COc3ccccc3)n[nH]c2=S)cc1OC	G9a inh 8.91µM, JMJD2A Tudor 20µM
S=c1[nH]nc(-c2cccnc2)n1/N=C/C=C/c1ccccc1	GLS inh inconclusive, G9a inh 1.78µM, JMJD2A Tudor 7.08µM
CO/N=C/c1ccc(N2CCN(C(=O)c3ccc(F)cc3)CC2)c([N+](=O)[O-])c1	BAZ2B inh inconclusive, G9a inh 44.7µM, JMJD2A Tudor inconclusive
Cc1oc(-c2cccs2)nc1CS(=O)CC(=O)NC1CCCCCC1 (centres undefined)	G9a inh 40µM
COc1ccc(/C=C/C(=O)C2(O)CCCCC2)cc1OC	none
COc1ccc2nc3ccccc3nc2c1N	HP1b chromo inh 40µM, GLS inh inconclusive, BAZ2B inh 28µM, G9a inh 1µM, JMJD2A Tudor 40µM
Cc1cc(C)n2nc(SCC(=O)N3CCN(c4ccc(F)cc4)CC3)nc2n1	none
O=C(O)CCN1C(=O)C2C3CC(C2C1=O)C1C(c2ccccc2)c2sc(=O)n(-c4ccccc4)c2SC31 (centres undefined)	BAZ2B inh inconclusive, G9a inh 44.7µM
COc1ccccc1OCC(=O)NNC(=O)CCCC(=O)NNC(=O)COc1ccccc1OC	G9a inh inconclusive
CCOC(=O)c1c(NC(=O)CN2CCN(C(=O)c3ccco3)CC2)sc(C)c1C	none
Cc1nc(SCC(=O)Nc2nc3ccccc3s2)n[nH]1	G9a inh 79.4µM
Nc1nc(-c2ccccc2)c(CC(=O)O)s1	none (no result: HP1b chromo inh, BAZ2B inh, G9a inh, JMJD2A Tudor)
CC(C)N1C(=O)C(Cc2nc3ccccc3c(=O)n2-c2ccccc2)c2ccccc21 (centres undefined)	BAZ2B inh inconclusive (no result: G9a inh)
Cc1ccc2nc(-c3c[nH]c4ccccc34)c(Nc3ccccc3C)n2c1	none
C(=C\c1ccco1)/C=N/n1cnnc1	G9a inh 40µM
Cc1cccc(C)c1OCC(=O)NCC1COc2ccccc2O1 (centres undefined)	none
COc1ccc(-n2cnc3c(sc4nc(N5CCOCC5)c5c(c43)CCCC5)c2=O)cc1	none (no result: BAZ2B inh)
Cc1cccc(Nc2nc(N)c([N+](=O)[O-])c(N3CCCC(C)C3)n2)c1 (centres undefined)	BAZ2B inh 39.8µM, G9a inh 39.8µM, JMJD2A Tudor 39.8µM
CCC(/C=C1\Sc2ccc(OC)cc2N1CCO)=C\c1sc2ccc(OC)cc2[n+]1CCO	HP1b chromo inh 40µM, BAZ2B inh 13µM, G9a inh 11µM, JMJD2A Tudor 22µM
CCc1cc2c(CN3CCN(Cc4ccccc4)CC3)cc(=O)oc2cc1O	BAZ2B inh inconclusive, G9a inh 44.7µM, JMJD2A Tudor inconclusive
CCOc1ccc2c(c1)nc(SCC(=O)c1ccc(Br)s1)n2C	G9a inh 40µM, JMJD2A Tudor 40µM
O=C(NCc1ccncc1)C1=NN(c2ccccc2)C(=O)CC1	G9a inh 25.1µM
Cc1ccc(-n2c(C)cc(/C([O-])=C(/C(=S)Nc3ccc(F)c(Cl)c3)[n+]3ccccc3)c2C)cc1	BAZ2B inh inconclusive, G9a inh inconclusive
Cc1ccc(NC(=O)CCCN2C(=O)/C(=C/C=C/c3ccccc3)SC2=S)cc1	none
Cc1ccc(CNC(=O)CN2C(=O)C3(SCC(=O)N3c3cc(C)cc(C)c3)c3ccccc32)cc1 (centres undefined)	none
CCOc1ccc(NC(=O)CN2CCN(CC(=O)Nc3ccc(C(=O)OC)cc3)CC2)cc1	G9a inh 32µM
Cc1cc(CN(C)C(=O)CC2C(=O)NCCN2Cc2c(F)cccc2Cl)n[nH]1 (centres undefined)	G9a inh 40µM
